Measurements published in publication PMC5540273 (PLoS ONE, 2017).

Legend:
Settings in all cases: concentration: 1 μM, replicates: in singlicate; n = 1
CHEK1 = system: CHEK1
CHEK2 = system: CHEK2
CIT = system: CIT
CLK1 = system: CLK1
CLK2 = system: CLK2
CLK3 = system: CLK3
CLK4 = system: CLK4
CSF1R-autoinhibited = system: CSF1R-autoinhibited
CSF1R = system: CSF1R
CSK = system: CSK
CSNK1A1L = system: CSNK1A1L
CSNK1A1 = system: CSNK1A1
CSNK1D = system: CSNK1D
CSNK1E = system: CSNK1E
CSNK1G1 = system: CSNK1G1
CSNK1G2 = system: CSNK1G2
CSNK1G3 = system: CSNK1G3
CSNK2A1 = system: CSNK2A1
CSNK2A2 = system: CSNK2A2
CTK = system: T1, CTK
T1 construct: gene MATK
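Also: KINOMEscan kinase panel screen.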

In the case of NS(=O)(=O)CCc1cccc(Nc2nccc(-c3c(-c4cccc(NC(=O)c5c(F)cccc5F)c4)nn4ccccc34)n2)c1 [GSK336735], the “%Inh” value (CHEK1) is reported as 4%, the “%Inh” value (CHEK2) is reported as 0% and the “%Inh” value (CIT) is reported as 53%. The “%Inh” value (CLK1) was 27%, the “%Inh” value (CLK2) was 10% and the “%Inh” value (CLK3) was 100%. For the same compound, the “%Inh” value (CLK4) was 21%, the “%Inh” value (CSF1R-autoinhibited) was 21% and the “%Inh” value (CSF1R) was 99.7%. For the same compound, the “%Inh” value (CSK) was 97.5%, the “%Inh” value (CSNK1A1L) was 7% and the “%Inh” value (CSNK1A1) was 0%. For the same compound, the “%Inh” value (CSNK1D) was 33%, the “%Inh” value (CSNK1E) was 90.4% and the “%Inh” value (CSNK1G1) was 14%. For the same compound, the “%Inh” value (CSNK1G2) was 5%, the “%Inh” value (CSNK1G3) was 19% and the “%Inh” value (CSNK2A1) was 9%. The “%Inh” value (CSNK2A2) was 9% and the “%Inh” value (CTK) was 0%.
O=C(NOCC1CC1)c1ccc(F)c(F)c1Nc1ccc(I)cc1Cl was tested, and the “%Inh” value (CHEK1) was 0%, the “%Inh” value (CHEK2) was 21% and the “%Inh” value (CIT) was 0%. For the same compound, the “%Inh” value (CLK1) was 0%, the “%Inh” value (CLK2) was 3% and the “%Inh” value (CLK3) was 0%. The “%Inh” value (CLK4) was 0%, the “%Inh” value (CSF1R-autoinhibited) was 0% and the “%Inh” value (CSF1R) was 0%. The “%Inh” value (CSK) was 0%, the “%Inh” value (CSNK1A1L) was 0% and the “%Inh” value (CSNK1A1) was 3%. The “%Inh” value (CSNK1D) was 0%, the “%Inh” value (CSNK1E) was 3% and the “%Inh” value (CSNK1G1) was 0%. The “%Inh” value (CSNK1G2) was 0%, the “%Inh” value (CSNK1G3) was 0% and the “%Inh” value (CSNK2A1) was 0%. The “%Inh” value (CSNK2A2) was 18% and the “%Inh” value (CTK) was 0%.
For N#Cc1ccc(-c2cc(-c3c[nH]nc3-c3ccccn3)ccn2)cc1 [GW693028], the “%Inh” value (CHEK1) was 0%, the “%Inh” value (CHEK2) was 0% and the “%Inh” value (CIT) was 35%. For the same compound, the “%Inh” value (CLK1) was 22%, the “%Inh” value (CLK2) was 8% and the “%Inh” value (CLK3) was 0%. The “%Inh” value (CLK4) was 38%, the “%Inh” value (CSF1R-autoinhibited) was 0% and the “%Inh” value (CSF1R) was 20%. The “%Inh” value (CSK) was 0%, the “%Inh” value (CSNK1A1L) was 12% and the “%Inh” value (CSNK1A1) was 19%. For the same compound, the “%Inh” value (CSNK1D) was 62%, the “%Inh” value (CSNK1E) was 32% and the “%Inh” value (CSNK1G1) was 8%. For the same compound, the “%Inh” value (CSNK1G2) was 0%, the “%Inh” value (CSNK1G3) was 8% and the “%Inh” value (CSNK2A1) was 0%. The “%Inh” value (CSNK2A2) was 5% and the “%Inh” value (CTK) was 0%.
CNc1ncnc2[nH]ncc12 [SKF-18355] was tested, and the “%Inh” value (CHEK1) was 0%, the “%Inh” value (CHEK2) was 0% and the “%Inh” value (CIT) was 9%. The “%Inh” value (CLK1) was 19%, the “%Inh” value (CLK2) was 8% and the “%Inh” value (CLK3) was 9%. For the same compound, the “%Inh” value (CLK4) was 0%, the “%Inh” value (CSF1R-autoinhibited) was 0% and the “%Inh” value (CSF1R) was 0%. For the same compound, the “%Inh” value (CSK) was 0%, the “%Inh” value (CSNK1A1L) was 0% and the “%Inh” value (CSNK1A1) was 14%. The “%Inh” value (CSNK1D) was 0%, the “%Inh” value (CSNK1E) was 32% and the “%Inh” value (CSNK1G1) was 0%. The “%Inh” value (CSNK1G2) was 0%, the “%Inh” value (CSNK1G3) was 11% and the “%Inh” value (CSNK2A1) was 0%. The “%Inh” value (CSNK2A2) was 3% and the “%Inh” value (CTK) was 18%.
With O=C(Nc1cccc(-c2nn3ncccc3c2-c2ccnc(Nc3cccc(C(F)(F)F)c3)n2)c1)c1c(F)cccc1F [GSK299495] the “%Inh” value (CHEK1) was 5%, the “%Inh” value (CHEK2) was 0% and the “%Inh” value (CIT) was 0%. For the same compound, the “%Inh” value (CLK1) was 18%, the “%Inh” value (CLK2) was 100% and the “%Inh” value (CLK3) was 0%. The “%Inh” value (CLK4) was 25%, the “%Inh” value (CSF1R-autoinhibited) was 8% and the “%Inh” value (CSF1R) was 98.1%. For the same compound, the “%Inh” value (CSK) was 88%, the “%Inh” value (CSNK1A1L) was 24% and the “%Inh” value (CSNK1A1) was 0%. The “%Inh” value (CSNK1D) was 12%, the “%Inh” value (CSNK1E) was 82% and the “%Inh” value (CSNK1G1) was 0%. The “%Inh” value (CSNK1G2) was 0%, the “%Inh” value (CSNK1G3) was 18% and the “%Inh” value (CSNK2A1) was 0%. For the same compound, the “%Inh” value (CSNK2A2) was 0% and the “%Inh” value (CTK) was 0%.
For Cc1cccc(Cn2ccn3c(=O)cc(N4CCOCC4)nc23)c1 [GSK2297542], the “%Inh” value (CHEK1) was 13%, the “%Inh” value (CHEK2) was 4% and the “%Inh” value (CIT) was 23%. For the same compound, the “%Inh” value (CLK1) was 50%, the “%Inh” value (CLK2) was 20% and the “%Inh” value (CLK3) was 58%. For the same compound, the “%Inh” value (CLK4) was 45%, the “%Inh” value (CSF1R-autoinhibited) was 8% and the “%Inh” value (CSF1R) was 11%. For the same compound, the “%Inh” value (CSK) was 55%, the “%Inh” value (CSNK1A1L) was 18% and the “%Inh” value (CSNK1A1) was 19%. The “%Inh” value (CSNK1D) was 48%, the “%Inh” value (CSNK1E) was 55% and the “%Inh” value (CSNK1G1) was 27%. The “%Inh” value (CSNK1G2) was 16%, the “%Inh” value (CSNK1G3) was 25% and the “%Inh” value (CSNK2A1) was 2%. For the same compound, the “%Inh” value (CSNK2A2) was 22% and the “%Inh” value (CTK) was 0%.
With O=c1cc(N2CCOCC2)nc2n(Cc3cccc4ccccc34)ccn12 [GSK2333389] the “%Inh” value (CHEK1) was 20%, the “%Inh” value (CHEK2) was 0% and the “%Inh” value (CIT) was 9%. For the same compound, the “%Inh” value (CLK1) was 48%, the “%Inh” value (CLK2) was 3% and the “%Inh” value (CLK3) was 0%. For the same compound, the “%Inh” value (CLK4) was 31%, the “%Inh” value (CSF1R-autoinhibited) was 0% and the “%Inh” value (CSF1R) was 4%. The “%Inh” value (CSK) was 0%, the “%Inh” value (CSNK1A1L) was 11% and the “%Inh” value (CSNK1A1) was 13%. For the same compound, the “%Inh” value (CSNK1D) was 42%, the “%Inh” value (CSNK1E) was 20% and the “%Inh” value (CSNK1G1) was 0%. The “%Inh” value (CSNK1G2) was 0%, the “%Inh” value (CSNK1G3) was 20% and the “%Inh” value (CSNK2A1) was 13%. For the same compound, the “%Inh” value (CSNK2A2) was 0% and the “%Inh” value (CTK) was 1%.
CN(C1=C(c2ccccc2)C(=O)NC1=O)c1ccccc1 [SB-334860] was tested, and the “%Inh” value (CHEK1) was 0%, the “%Inh” value (CHEK2) was 16% and the “%Inh” value (CIT) was 37%. For the same compound, the “%Inh” value (CLK1) was 24%, the “%Inh” value (CLK2) was 12% and the “%Inh” value (CLK3) was 0%. The “%Inh” value (CLK4) was 6%, the “%Inh” value (CSF1R-autoinhibited) was 0% and the “%Inh” value (CSF1R) was 18%. For the same compound, the “%Inh” value (CSK) was 6%, the “%Inh” value (CSNK1A1L) was 0% and the “%Inh” value (CSNK1A1) was 0%. The “%Inh” value (CSNK1D) was 19%, the “%Inh” value (CSNK1E) was 17% and the “%Inh” value (CSNK1G1) was 7%. For the same compound, the “%Inh” value (CSNK1G2) was 0%, the “%Inh” value (CSNK1G3) was 22% and the “%Inh” value (CSNK2A1) was 1%. The “%Inh” value (CSNK2A2) was 21% and the “%Inh” value (CTK) was 0%.
With Nc1nc(-c2ccc3c(N)n[nH]c3c2)cc(N2CCCC2)n1 [GSK2227430] the “%Inh” value (CHEK1) was 9%, the “%Inh” value (CHEK2) was 0% and the “%Inh” value (CIT) was 0%. The “%Inh” value (CLK1) was 26%, the “%Inh” value (CLK2) was 1% and the “%Inh” value (CLK3) was 0%. The “%Inh” value (CLK4) was 36%, the “%Inh” value (CSF1R-autoinhibited) was 0% and the “%Inh” value (CSF1R) was 2%. For the same compound, the “%Inh” value (CSK) was 0%, the “%Inh” value (CSNK1A1L) was 0% and the “%Inh” value (CSNK1A1) was 0%. The “%Inh” value (CSNK1D) was 0%, the “%Inh” value (CSNK1E) was 25% and the “%Inh” value (CSNK1G1) was 0%. For the same compound, the “%Inh” value (CSNK1G2) was 0%, the “%Inh” value (CSNK1G3) was 19% and the “%Inh” value (CSNK2A1) was 0%. For the same compound, the “%Inh” value (CSNK2A2) was 4% and the “%Inh” value (CTK) was 0%.
Cc1nnc(-c2ccc(C)c(-c3ccc(C(=O)Nc4ccc(NS(C)(=O)=O)cc4)cc3)c2)o1 [GW702865] was tested, and the “%Inh” value (CHEK1) was 0%, the “%Inh” value (CHEK2) was 30% and the “%Inh” value (CIT) was 7%. The “%Inh” value (CLK1) was 2%, the “%Inh” value (CLK2) was 0% and the “%Inh” value (CLK3) was 2%. For the same compound, the “%Inh” value (CLK4) was 0%, the “%Inh” value (CSF1R-autoinhibited) was 37% and the “%Inh” value (CSF1R) was 1%. For the same compound, the “%Inh” value (CSK) was 0%, the “%Inh” value (CSNK1A1L) was 0% and the “%Inh” value (CSNK1A1) was 0%. The “%Inh” value (CSNK1D) was 14%, the “%Inh” value (CSNK1E) was 0% and the “%Inh” value (CSNK1G1) was 0%. For the same compound, the “%Inh” value (CSNK1G2) was 15%, the “%Inh” value (CSNK1G3) was 17% and the “%Inh” value (CSNK2A1) was 0%. For the same compound, the “%Inh” value (CSNK2A2) was 15% and the “%Inh” value (CTK) was 0%.
